Experimental data as given in PubChem BioAssay (Tox21).
Inconclusive results are not listed. Activity calls are given as the source filed them. Unless noted, calls follow the shape of the dose curve; as a rule, active = well fitted curve in the direction sought with a large enough effect in the repeat runs; inconclusive = weak or mixed curves; inactive = no such curve, though single readings can be large; an effect the other way counts as inactive or inconclusive.

How the values were obtained:
[1] = qHTS assay to identify small molecule agonists of the constitutive androstane receptor (CAR) signaling pathway - cell viability counter screen (AID 1224836); also: series mostly up to about 92 µM; nearly all actives have a fitted effect of over 45% in size
Method in brief: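 Double-stable HepG2 hepatoma cells (hCAR plus CYP2B6-2.2kb) are treated for 23 h at 37 C with test compounds in 15-point concentration series. PK11195 at 0.75 uM final is co-added. Cell viability is quantified by CellTiter-Fluor.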

[2] = qHTS assay to identify small molecule antagonists of the constitutive androstane receptor (CAR) signaling pathway - cell viability counter screen (AID 1224837); also: nearly all actives have a fitted effect of over 45% in size; also: potency is read from the fitted curve at half-maximal effect
Method in brief: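 Read-out: CellTiter-Fluor fluorescence after 23 hr at 37 C/5% CO2. Cells: HepG2 double-stable for hCAR and CYP2B6-2.2kb. Compounds tested at 15 concentrations in the presence of CITCO, final concentration 50 nM.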

[3] = target: Nuclear receptor subfamily 1 group I member 3 (Homo sapiens) (UniProt Q14994); assay: qHTS assay to identify small molecule antagonists of the constitutive androstane receptor (CAR) signaling pathway (AID 1224838);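 also: HepG2 cells stably expressing hCAR with CYP2B6 luciferase reporter stimulated by CITCO; nearly all actives have a fitted effect of over 40% in size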; also: potency is read from the fitted curve at half-maximal effect
Nuclear receptor subfamily 1 group I member 3 (Homo sapiens), sequence (Q14994 whole entry, looked up): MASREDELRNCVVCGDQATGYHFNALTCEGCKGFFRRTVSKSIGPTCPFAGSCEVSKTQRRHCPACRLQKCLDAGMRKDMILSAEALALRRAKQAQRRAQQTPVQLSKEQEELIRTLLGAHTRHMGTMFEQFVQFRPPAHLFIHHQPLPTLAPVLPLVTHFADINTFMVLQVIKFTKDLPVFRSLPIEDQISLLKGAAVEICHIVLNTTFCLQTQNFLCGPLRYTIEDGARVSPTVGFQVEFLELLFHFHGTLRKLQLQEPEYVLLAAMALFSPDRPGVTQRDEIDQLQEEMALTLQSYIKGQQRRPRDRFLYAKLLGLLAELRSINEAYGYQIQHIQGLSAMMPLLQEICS
Method in brief: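 Read-out: ONE-Glo luciferase luminescence after 30 min at room temperature. HepG2-CYP2B6-hCAR double-stable cells, compounds in 15-point titration plus 50 nM CITCO final, 24 h at 37 C/5% CO2.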

[4] = target: Nuclear receptor subfamily 1 group I member 3 (Homo sapiens) (UniProt Q14994); assay: qHTS assay to identify small molecule agonists of the constitutive androstane receptor (CAR) signaling pathway (AID 1224839); also: nearly all actives have a fitted effect of over 15% in size; also: potency is read from the fitted curve at half-maximal effect
Method in brief: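 Readout: firefly luciferase luminescence via ONE-Glo. System: HepG2 double-stable for hCAR and CYP2B6-2.2kb. Conditions: 15-point compound titration, PK11195 at 0.75 uM final, 24 h incubation.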

[5] = qHTS assay to identify small molecule antagonists of the estrogen related receptor signaling pathway with the pleiotropic PPARgamma coactivator (PGC) from Tox21 10K library - cell viability counter screen (AID 1224840; active = well fitted cell-killing curve with a large enough effect in the repeat runs, not every such curve was filed as active; also: nearly all actives have a fitted effect of over 40% in size; also: potency is read from the fitted curve at half-maximal effect)
Method in brief: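 Fluorescence read-out of CellTiter-Fluor viability reagent, added after cells had been exposed to compound in DMSO for 17.5 h at 37 C; 30 min development at 37 C/5% CO2. Cells: PGC/ERR line, 2,000/well.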

[6] = target: Thyrotropin receptor (Homo sapiens) (UniProt P16473); assay: qHTS assay to identify small molecule agonists of the thyroid stimulating hormone receptor (TSHR) signaling pathway (AID 1224843; calls by dose curve; also: nearly all actives have a fitted effect of over 45% in size)
Thyrotropin receptor (Homo sapiens), sequence (P16473 whole entry, looked up): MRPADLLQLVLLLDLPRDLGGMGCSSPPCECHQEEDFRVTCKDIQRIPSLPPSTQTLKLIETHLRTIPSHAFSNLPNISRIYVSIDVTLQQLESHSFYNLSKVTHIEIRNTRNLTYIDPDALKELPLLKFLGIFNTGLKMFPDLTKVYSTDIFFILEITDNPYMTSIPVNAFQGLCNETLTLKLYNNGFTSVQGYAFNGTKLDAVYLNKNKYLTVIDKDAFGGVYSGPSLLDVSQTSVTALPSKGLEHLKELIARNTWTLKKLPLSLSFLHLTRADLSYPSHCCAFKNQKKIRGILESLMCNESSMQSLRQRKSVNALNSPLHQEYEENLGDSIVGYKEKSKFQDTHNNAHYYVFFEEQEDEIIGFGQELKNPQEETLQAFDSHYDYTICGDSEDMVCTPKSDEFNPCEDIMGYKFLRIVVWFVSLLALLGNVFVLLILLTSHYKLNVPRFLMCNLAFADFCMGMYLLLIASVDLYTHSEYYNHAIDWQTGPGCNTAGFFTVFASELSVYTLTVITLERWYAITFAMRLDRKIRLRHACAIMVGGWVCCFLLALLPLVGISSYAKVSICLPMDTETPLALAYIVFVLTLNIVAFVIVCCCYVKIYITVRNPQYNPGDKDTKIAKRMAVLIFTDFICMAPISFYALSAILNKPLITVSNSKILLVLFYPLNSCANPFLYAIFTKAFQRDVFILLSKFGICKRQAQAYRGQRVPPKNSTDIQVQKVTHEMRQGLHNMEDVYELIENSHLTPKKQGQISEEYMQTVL
Method in brief: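 Agonist activity read as cAMP rise via d2/cryptate HTRF competition, 1 h room-temperature detection, in HEK293 cells expressing TSHR. Fifteen-point titrations, each run in triplicate, with a 30 min room-temperature incubation beforehand.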

[7] = qHTS assay to identify small molecule agonists of the hypoxia (HIF-1) signaling pathway - cell viability counter screen (AID 1224844; calls by dose curve; also: nearly all actives have a fitted effect of over 50% in size; also: potency is read from the fitted curve at half-maximal effect)
Method in brief: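 CellTiter-Glo luminescence read-out, 30 min RT, taken in the same wells as the beta-lactamase HRE reporter assay; HRE-bla ME-180 cells, 0.5% dialyzed FBS, 17 hr compound treatment at 37C, 5% CO2.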

[8] = target: Luciferin 4-monooxygenase (Photinus pyralis) (UniProt P08659); assay: qHTS assay to identify small molecule inhibitors of firefly luciferase (AID 1224835); also: nearly all actives have a fitted effect of over 25% in size; also: potency is read from the fitted curve at half-maximal effect
Luciferin 4-monooxygenase (Photinus pyralis), sequence (P08659 whole entry, looked up): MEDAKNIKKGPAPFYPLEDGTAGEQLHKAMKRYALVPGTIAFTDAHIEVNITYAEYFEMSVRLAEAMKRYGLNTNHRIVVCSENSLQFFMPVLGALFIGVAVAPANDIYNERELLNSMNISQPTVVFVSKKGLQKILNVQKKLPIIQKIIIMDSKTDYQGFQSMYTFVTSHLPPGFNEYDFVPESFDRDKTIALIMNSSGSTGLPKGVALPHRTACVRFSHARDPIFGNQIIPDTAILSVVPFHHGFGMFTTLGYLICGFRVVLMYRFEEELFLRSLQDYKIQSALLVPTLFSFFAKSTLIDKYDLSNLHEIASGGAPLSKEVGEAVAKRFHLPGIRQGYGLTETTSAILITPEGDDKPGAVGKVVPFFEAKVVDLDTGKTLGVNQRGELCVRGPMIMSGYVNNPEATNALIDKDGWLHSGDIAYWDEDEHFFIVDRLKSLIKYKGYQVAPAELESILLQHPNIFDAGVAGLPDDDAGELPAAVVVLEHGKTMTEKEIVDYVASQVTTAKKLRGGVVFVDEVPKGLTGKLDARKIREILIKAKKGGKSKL
Method in brief: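 Inhibition of purified Photinus luciferase is measured by luminescence. Substrate levels (D-luciferin, ATP) sit at their KM values. Each compound is tested in a concentration series.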

[9] = qHTS assay to identify small molecule antagonists of the estrogen related receptor signaling pathway with the pleiotropic PPARgamma coactivator (PGC) from Tox21 10K library (AID 1224841; call rule not given here; also: actives are mostly falling curves and most rising ones were filed inactive; nearly all actives have a fitted effect of over 50% in size; also: potency is read from the fitted curve at half-maximal effect)
Method in brief: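 Luminescence read-out (One-Glo luciferase reagent, 30 min at room temperature) from PGC/ERR cells exposed to DMSO-dissolved test compounds for 18 h at 37 C; cells, 2,000 per well, had been preincubated 6 h before compound transfer.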

[10] = qHTS assay to identify small molecule agonists of the estrogen related receptor signaling pathway with the pleiotropic PPARgamma coactivator (PGC) from Tox21 10K library (AID 1224842); also: nearly all actives have a fitted effect of over 15% in size; also: potency is read from the fitted curve at half-maximal effect
Method in brief: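 Luminescence from One-Glo (30 min, room temperature) measured after PGC/ERR cells had 18 h at 37 C with pinned compound (23 nL in DMSO). Cells had been seeded at 2,000 per well and pre-incubated 6 h.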

Measured: Potency

C[C@H](CS)C(=O)N1CCC[C@H]1C(=O)O
inactive: [1] | [2] | [3] | [4] | [5] | [6] | [7]

CCCCCCOC(=O)CCCCC
inactive: [8] | [2] | [5] | [6] | [7]

CC(C)CC(O)CC(C)C
inactive: [8] | [3] | [4] | [5] | [9] | [10] | [6] | [7]

C=C(C)C(=O)OCCC(F)(F)C(F)(F)C(F)(F)C(F)(F)C(F)(F)C(F)(F)F
inactive: [1] | [2] | [3] | [4] | [5] | [6]

CC(C)c1ccc(C#N)cc1
inactive: [1] | [2] | [3] | [4] | [5] | [9] | [10] | [6] | [7]

NC(=O)c1ccccc1[N+](=O)[O-]
inactive: [8] | [2] | [5] | [6] | [7]

CC(C)(O)CCc1ccccc1
inactive: [8] | [2] | [5] | [6]

COc1cc(NCc2ccc3nc(N)nc(N)c3c2C)cc(OC)c1OC
active: [3] 0.0266 µM | [9] 0.075 µM
inactive: [8] | [4] | [5] | [10] | [7]

O=C(Oc1ccccc1)c1ccc2ccccc2c1O
active: [4] 54.5 µM | [10] 9.69 µM
inactive: [1] | [2] | [3] | [5] | [9] | [7]

COc1ccc(C(=O)NCc2ccc(OCCN(C)C)cc2)cc1OC
inactive: [8] | [2] | [5] | [10]

CCCCCCCCCCCSCC(=O)O
inactive: [1] | [2] | [3] | [4] | [5] | [9] | [10] | [6]

Cc1ccc(N(CCO)CCO)cc1
inactive: [1] | [2] | [3] | [4] | [5] | [6] | [7]

CC(CCc1ccc(O)cc1)NCCc1ccc(O)c(O)c1 (stereo not given)
inactive: [8] | [5] | [9] | [10] | [6]

CCN(CC)c1ccc(C(=C2C=CC(=[N+](CC)CC)C=C2)c2ccc(S(=O)(=O)O)cc2S(=O)(=O)[O-])cc1
active: [8] 8.94 µM | [2] 27.3 µM | [5] 27.3 µM | [9] 8.63 µM | [7] 8.71 µM
inactive: [10]

CC(C)C(O)C(C)(C)CO (stereo not given)
active: [3] 8.91 µM | [9] 1.78 µM
inactive: [8] | [4] | [10] | [6]

CCN(CC)C(=O)/C(C#N)=C/c1cc(O)c(O)c([N+](=O)[O-])c1
inactive: [8] | [3] | [4] | [6]

CCCCCC
inactive: [1] | [2] | [3] | [4] | [5] | [6]

O=[N+]([O-])c1ccc2ncccc2c1
inactive: [1] | [2] | [3] | [4] | [5] | [10] | [6]

O=C(O)CCS
inactive: [8] | [3] | [5] | [9] | [10] | [6] | [7]

CCCCCc1ccco1
inactive: [1] | [2] | [3] | [4] | [5] | [6] | [7]

CC[C@H]1OC(=O)[C@H](C)[C@@H](O[C@H]2C[C@@](C)(OC)[C@@H](O)[C@H](C)O2)[C@H](C)[C@@H](O[C@@H]2O[C@H](C)C[C@H](N(C)C)[C@H]2O)[C@](C)(O)C[C@@H](C)C(=O)[C@H](C)[C@@H](O)[C@]1(C)O
inactive: [8] | [3] | [4] | [5] | [6] | [7]

CNS(=O)(=O)c1cc(C(=O)N2CCC(CCN3C4CCC3CC(n3c(C)nc5ccccc53)C4)(c3cccc(F)c3)CC2)c(Cl)cc1F (stereo not given)
inactive: [8] | [2] | [6]
active: [7] 3.89 µM

CN1C(CSCC(F)(F)F)Nc2cc(Cl)c(S(N)(=O)=O)cc2S1(=O)=O (stereo not given)
inactive: [8] | [3] | [4] | [5] | [10] | [6] | [7]

CC(C)COC(=O)COc1cc(Cl)c(Cl)cc1Cl
inactive: [1] | [2] | [3] | [4] | [5] | [9] | [10] | [7]

Nc1ccc(N=Nc2ccc(N)cc2)cc1
inactive: [3] | [4] | [6]
active: [8] 4.48 µM

CCCCCCCCCCCCCC(=O)OCC(O)CO (stereo not given)
inactive: [1] | [2] | [3] | [4] | [5] | [9] | [10] | [6]

ClC1=C(Cl)C1(Cl)Cl
inactive: [1] | [2] | [3] | [4] | [5] | [9] | [10] | [6] | [7]

[Cl][Nd]([Cl])[Cl]
inactive: [1] | [2] | [3] | [4] | [5] | [9] | [10] | [6] | [7]

CCN(CC)c1cccc(O)c1
inactive: [1] | [2] | [3] | [5] | [9] | [10] | [7]
active: [4] 55.6 µM

Nc1nc2ccc(OC(F)(F)F)cc2s1
inactive: [1] | [2] | [3] | [5] | [6] | [7]
active: [4] 11.9 µM

Cc1ccc(S(=O)(=O)NC(=O)NC2CCCCC2)cc1
inactive: [8] | [2] | [5] | [6] | [7]

CN(C)CC/C=C1\c2ccccc2Sc2ccc(Cl)cc21
inactive: [8] | [4] | [9] | [6]

CCCCC(CC)COS(=O)(=O)O (stereo not given)
inactive: [8] | [2] | [5] | [9] | [10] | [6] | [7]

COC(=O)C1=C(C)NC(C)=C(C(=O)OC(C)(C)CN(C)CCC(c2ccccc2)c2ccccc2)C1c1cccc([N+](=O)[O-])c1 (stereo not given)
inactive: [8] | [3] | [4] | [10] | [6] | [7]
active: [9] 16.8 µM

O[C@@H](CNC[C@H](O)[C@H]1CCc2cc(F)ccc2O1)[C@@H]1CCc2cc(F)ccc2O1
inactive: [8] | [4] | [10] | [6]
active: [9] 33.5 µM | [7] 23.9 µM

COc1ccc(-c2cc(=S)ss2)cc1
inactive: [1] | [2] | [3] | [5] | [6] | [7]
active: [4] 23.7 µM

OCC(CO)n1cnc(-c2ccc(F)cc2)c1-c1ccnc(Oc2ccccc2)n1
inactive: [1] | [2] | [3] | [4] | [5] | [10] | [6] | [7]
